# Experimental data published in the supplement of paper PMC6555819.
# What was measured:
# Assay in all cases: PBM binding z-score (relative to random genomic background probes); higher = stronger binding; sequences stand for … in GC…GCGATTGACAGCGTAGAATGAAGG
# [1] = tested on: PPARg:RXRa DBDmut IVT, anti-RXR (DBD mutation: RXRa K156A/R161A, NR concentration 270 nM, RXRa partner concentration 90 nM)
# Method in brief: (§1)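 Custom Agilent 4×180K protein-binding microarrays carried double-stranded probes, each with a 34-nt variable region. These regions held direct-repeat seeds, single-nucleotide variants, half-site ablations and random human genomic background sequences. Ligand-free nuclear receptor dimers were incubated on the arrays for 1 h, antibodies against each partner (one per run) detected binding, and scanned fluorescence was regression-normalized. Binding z-scores take the random background probes as reference.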
# [2] = tested on: PPARg:RXRa IVT, anti-PPARg (NR concentration 270 nM, RXRa partner concentration 90 nM)
# Method in brief: as §1
# [3] = tested on: PPARg DBDmut:RXRa IVT, anti-PPARg (DBD mutation: PPARg1 K132A/R137A, NR concentration 270 nM, RXRa partner concentration 90 nM)
# Method in brief: as §1
# [4] = tested on: PPARg DBDmut IVT, anti-PPARg (DBD mutation: PPARg1 K132A/R137A, NR concentration 270 nM)
# Method in brief: as §1
# [5] = tested on: PPARg homodimer (NR concentration 180 nM)
# Method in brief: as §1
# [6] = tested on: PXR:RXRa (NR concentration 270 nM, RXRa partner concentration 90 nM)
# Method in brief: as §1
# [7] = tested on: PXR homodimer (NR concentration 270 nM)
# Method in brief: as §1
# [8] = tested on: RARa:RXR (NR concentration 270 nM, RXRa partner concentration 90 nM)
# Method in brief: as §1
# [9] = tested on: RARa homodimer (NR concentration 270 nM)
# Method in brief: as §1
# [10] = tested on: RARb:RXRa (NR concentration 270 nM, RXRa partner concentration 90 nM)
# Method in brief: as §1
# [11] = tested on: RARb homodimer (NR concentration 270 nM)
# Method in brief: as §1
# [12] = tested on: RARg:RXRa (NR concentration 270 nM, RXRa partner concentration 90 nM)
# Method in brief: as §1
# [13] = tested on: RARg homodimer (NR concentration 270 nM)
# Method in brief: as §1
# [14] = tested on: RXRa DBDmut IVT, anti-RXR (DBD mutation: RXRa K156A/R161A, NR concentration 90 nM)
# Method in brief: as §1
# [15] = tested on: RXRa homodimer (NR concentration 180 nM)
# Method in brief: as §1
# [16] = tested on: THRa:RXRa (NR concentration 90 nM, RXRa partner concentration 90 nM)
# Method in brief: as §1
# [17] = tested on: THRa homodimer (NR concentration 90 nM)
# Method in brief: as §1
# [18] = tested on: VDR:RXRa (NR concentration 270 nM, RXRa partner concentration 90 nM)
# Method in brief: as §1
# [19] = tested on: VDR homodimer (NR concentration 270 nM)
# Method in brief: as §1
Sequence,PBM binding z-score [1],PBM binding z-score [2],PBM binding z-score [3],PBM binding z-score [4],PBM binding z-score [5],PBM binding z-score [6],PBM binding z-score [7],PBM binding z-score [8],PBM binding z-score [9],PBM binding z-score [10],PBM binding z-score [11],PBM binding z-score [12],PBM binding z-score [13],PBM binding z-score [14],PBM binding z-score [15],PBM binding z-score [16],PBM binding z-score [17],PBM binding z-score [18],PBM binding z-score [19]
CGTCCAAGGTCAATGCTAGGTCAATGAAAGCATT,2.82,4.3,0.467,0.337,5.41,5.09,1.55,5.61,1.61,5.25,5.08,7.66,6.89,3.4,5.18,4.57,3.59,5.33,3.48
ATCGAAAGGGCGAAGGTGAGTATACCCACCCGAA,-0.906,0.809,0.146,-0.234,1.04,0.359,-0.166,1.03,-0.384,1.94,1.17,1.63,1.2,-0.634,1.59,0.3,-0.75,0.347,-0.263
CCTTACGTGTCACGAGGTTATAGCACGACGAGCG,2.43,2.16,0.0495,0.563,1.81,1.5,0.447,1.97,0.817,1.78,1.49,2.24,1.64,0.866,2.06,1.96,0.982,1.89,1.01
AGTCAAAGTTCAGGTCGAGGTAACGTAAAGCACG,-0.195,2.16,0.434,0.251,2.76,3.53,2.14,3.43,1.49,4.47,3.87,4.95,4.97,3.14,3.08,4.18,2.7,3.41,2.75
CATACTGGGCCAAGGTCATTGATCAGTCAAAGCA,3.65,4.49,0.346,-0.286,2.02,3.78,2.15,4.01,0.356,3.35,3.56,3.85,3.29,1.62,3.31,3.49,2.63,3.48,3.71
TCATATAGGTAAACAGGTGTAAGTCCGTAAGTTA,3.98,2.97,1.63,0.913,1.12,0.63,0.672,0.946,1.32,0.512,0.165,0.307,0.308,1.57,0.982,0.356,0.324,1.6,0.657
TCTCCGAGGACACGAAGGTCAGAGCTTTCCAGAG,1.19,1.32,-0.386,-0.524,1.23,2.1,1.31,2.06,-0.358,3.54,3.51,3.46,4.49,0.665,2.02,3.74,2.44,2.69,1.76
CGTCCAAGGTCAAAGGTCAGTGACGAGATGACGG,4.07,5.8,1.24,0.0683,6.48,7.17,2.08,8.72,2.59,5.86,5.47,8.79,8.22,3.93,10.5,4.85,2.69,6.67,3.54
GCTTGTAGATCAAGGTTAATAAAGACTAAGCTAA,1.14,0.996,-0.734,0.456,-0.133,0.16,0.327,0.282,0.0284,0.519,0.0389,0.0476,0.168,-0.167,0.452,1,-0.489,-0.00898,-0.152
ACTTACGGGTCAACGAGGTTATAGCGCGCGTATA,3.58,4.21,0.78,1.28,2.15,5.22,3.53,5.29,0.581,4.29,3.76,5.67,5.32,2.92,6.24,4.09,0.869,7.58,4.01
CGAACTAGGTCAGAACAGGACAGTCAAGGATGAT,7.24,7.46,1.4,0.732,0.7,1.08,0.108,1.05,0.263,3.08,2.26,2.65,3.09,0.873,1.35,3.42,0.288,0.754,0.29
TCTGTTAGGTCAACGATGGTCAGCTAATCTGCTA,3.53,4,2.9,2.09,2.86,2.43,0.247,3.28,1.58,4.37,3.65,4.38,4.93,1.61,3.2,3.73,2.76,,0.727
CCTGCTAGGTCTTGGTCAGCTAATCTACAGTATG,0.846,-0.117,-0.408,-1.03,-0.24,-0.552,-0.561,-0.0179,-1.02,0.537,0.408,-0.194,-0.144,0.336,-0.394,-0.178,-0.108,-0.434,-0.656
ATCACTAGGTAACCAAGTTCAGTGAATGCCGAAC,4.99,4.16,1.62,0.399,0.811,2.06,1.73,0.23,0.365,1.01,1.26,0.732,0.632,0.466,0.53,1.32,0.313,,2.41
TCTATTAGTTGAAGGGCAACCGACGAGTCCGTTT,2.35,0.776,1.09,0.986,1.26,1,1.32,0.605,0.801,1.61,1.41,0.635,0.786,1.57,0.701,0.419,0.09,1.09,1.87
